# Data from ChEMBL document CHEMBL3988442, “University of Dundee, Small-Polar-MMV Screening Library” (2021).
# Legend:
# [1] = molecular target: T1, Aspartate--tRNA(Asp/Asn) ligase (Mycobacterium tuberculosis (strain ATCC 25618 / H37Rv)) (UniProt P9WFW3); test: Assay for Asp RNA synthetase-1 from Mycobacterium tuberculosis; type: functional; design: scale not given: direction of the effect not stated beside the values; details: 30 µM; also: in the data most compounds retested in dose-response had high values
# T1 sequence (whole entry): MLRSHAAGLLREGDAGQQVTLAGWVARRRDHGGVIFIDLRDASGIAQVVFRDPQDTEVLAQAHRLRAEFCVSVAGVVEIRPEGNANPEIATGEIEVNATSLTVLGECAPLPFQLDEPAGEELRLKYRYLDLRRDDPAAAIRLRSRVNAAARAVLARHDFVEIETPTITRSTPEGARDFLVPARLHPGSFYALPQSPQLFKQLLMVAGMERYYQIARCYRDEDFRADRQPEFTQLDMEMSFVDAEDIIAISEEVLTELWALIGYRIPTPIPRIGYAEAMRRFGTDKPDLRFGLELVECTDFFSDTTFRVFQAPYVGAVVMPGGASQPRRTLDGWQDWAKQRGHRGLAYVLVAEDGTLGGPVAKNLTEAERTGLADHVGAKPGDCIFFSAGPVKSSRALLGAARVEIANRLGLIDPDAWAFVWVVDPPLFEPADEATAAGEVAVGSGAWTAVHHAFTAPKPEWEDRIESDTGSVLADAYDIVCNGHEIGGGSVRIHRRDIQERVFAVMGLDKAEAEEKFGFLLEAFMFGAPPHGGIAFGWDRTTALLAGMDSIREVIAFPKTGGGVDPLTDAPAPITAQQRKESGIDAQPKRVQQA
# [2] = molecular target: Shiga toxin 2 (Escherichia coli O157:H7) (UniProt P09385+P09386); test: E. coli 0.157:H7 Shiga Toxin SOP - stx2 screening assay; type: functional; design: scale not given: direction of the effect not stated beside the values; details: 30 µM
SMILES,Percent Effect [1] [%],Percent Effect [2] [%]
CC(NC(=O)NCCCn1ccnc1)c1ccc2c(c1)CCC(=O)N2 (stereo not given),-3.85,-22.9
CCN1CC2(CC1=O)CN(C(C)=O)CCN(C(=O)c1ccco1)C2 (stereo not given),-3.81,-35.2
CN(C)C(=O)c1nc2c(s1)CCN(C(=O)c1ccc(Cl)cc1)CC2,2.36,-16.7
Cc1nc[nH]c1CN1C[C@@H]2CC[C@H](C1)N(C(=O)CCc1cnn(C)c1)C2,0.752,5.79
CN1CCCC2(CCN(C(=O)CCn3cncn3)C2)C1=O (stereo not given),-4.51,27.3
